Whole data set: some 68,000 sequences, median “fluorescence intensity (a.u.)” near 9,100, cut for the highest 2% near 16,000. For the sample, the highest values were picked, then their nearest neighbours and some sequences at random.
Target: OsWRKY34 (Oryza sativa, UniProt Q0JBA9 1-250)
Experiment: protein-binding microarray (RPBM); PBS, 2% BSA, 51.3 ng/ul salmon testes DNA, 50 uM zinc acetate, 200 nM TF, 25 C, 1 h; high values mean tight binding
Settings: protein: recombinant; tags: N-terminal polyhistidine and DsRed monomer fusion (pET32a); label: CyDye5-dUTP incorporated in the synthesized complementary strand; 3' TTTTT single-stranded linker to array surface; dsDNA, one strand shown
In short: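 A custom Agilent array was converted to double-stranded form by primer extension with Cy5-dUTP and blocked with 2% BSA. Protein at 200 nM in PBS with 2% BSA, salmon testes DNA and 50 µM zinc acetate was applied for 1 h at 25 °C, followed by washing. The proteins were polyhistidine–DsRed N-terminal fusions of transcription factors, expressed in E. coli BL21-CodonPlus and Ni–NTA-purified. The binding signal is per-feature fluorescence intensity (arbitrary units) from an Axon 4000B scanner.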

Sequence of OsWRKY34 (Q0JBA9 entry or part of it): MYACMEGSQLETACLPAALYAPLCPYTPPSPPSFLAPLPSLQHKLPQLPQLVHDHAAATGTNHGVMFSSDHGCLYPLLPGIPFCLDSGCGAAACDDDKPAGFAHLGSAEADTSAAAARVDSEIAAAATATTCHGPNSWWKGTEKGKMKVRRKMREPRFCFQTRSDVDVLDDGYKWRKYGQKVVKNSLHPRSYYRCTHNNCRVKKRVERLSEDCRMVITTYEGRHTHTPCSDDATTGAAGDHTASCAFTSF

Q: “GTTAGCTTCTACATTTCTCGTTTCTGCTGAAAATAGTGGACGGAGTCACCTAGTGCAG” was tested. Which binding signal did it give?
A: 9540 fluorescence intensity (a.u.)

Q: With “TCCTTAGCTCCGCGGATTTGTTCACCATCACCACCATCACCGGAGTCACCTAGTGCAG” as the sequence, how does the binding signal read?
A: 8780 fluorescence intensity (a.u.)

Q: With “CATTTTTGTTTTTTACTGGGAGATTTTTTTTCCTTTTTCTCGGAGTCACCTAGTGCAG” as the sequence, how does the binding signal read?
A: 11200 fluorescence intensity (a.u.)

Q: For “GGAGAGATGCCATGCCGCGCTATGTTGTTCAACTTCAAACCGGAGTCACCTAGTGCAG”, which binding signal is on record?
A: 8400 fluorescence intensity (a.u.)

Q: How did the binding signal turn out when “AATTTTTTTTGGGGTTGCTGCTGTTTTTTTTGTGGAGGTTCGGAGTCACCTAGTGCAG” was run?
A: 9450 fluorescence intensity (a.u.)

Q: For “TTTACATTCATTTCTCTATACGAGCATGGGCCGCACTATACGGAGTCACCTAGTGCAG”, which binding signal is on record?
A: 9830 fluorescence intensity (a.u.)

Q: For “AGGTGAGAGGAGGAGAGAGACGGGTTTAGGGCTTTAGGAGCGGAGTCACCTAGTGCAG”, which binding signal is on record?
A: 8040 fluorescence intensity (a.u.)

Q: For “GGTGGCGGGGCATCTCGCCGCCGACGGCTCGAGGAGGAAACGGAGTCACCTAGTGCAG”, which binding signal is on record?
A: 18400 fluorescence intensity (a.u.)

Q: For “CATTTGTGGTTTGTACATATTTATATAAGTTATTATAAATCGGAGTCACCTAGTGCAG”, which binding signal is on record?
A: 9060 fluorescence intensity (a.u.)

Q: “ACTACAGTCCCTCGCCATGCATGCGCCGTCAGATGTCCAACGGAGTCACCTAGTGCAG” was tested. Which binding signal did it give?
A: 11500 fluorescence intensity (a.u.)

Q: With “CATGGGAATTTTGGTGGGATGGGGATGGAGAATTGAGCAACGGAGTCACCTAGTGCAG” as the sequence, how does the binding signal read?
A: 8700 fluorescence intensity (a.u.)

Q: For “CTTTGCATCTCTTCTTTTCTTTCTTTTTTTTTTCTTTTCTCGGAGTCACCTAGTGCAG”, which binding signal is on record?
A: 12100 fluorescence intensity (a.u.)

Q: For “CCCATCACCACTCTGCCCACATCCCGGCGTCGCTTCGTGTCGGAGTCACCTAGTGCAG”, which binding signal is on record?
A: 9120 fluorescence intensity (a.u.)

Q: How did the binding signal turn out when “TTAAAACTGAAATTATCGTATGTGCCTTGTCGCCGTGATTCGGAGTCACCTAGTGCAG” was run?
A: 8090 fluorescence intensity (a.u.)

Q: Which binding signal does the source give for “GAATCCACCGCATTTTTCCGCCGCCCCACGCGGCGCCACCCGGAGTCACCTAGTGCAG” here?
A: 19700 fluorescence intensity (a.u.)

Q: “ACTCTCTCCGTTTCGAAATGTTTGACGCTGTTGACTTTTTCGGAGTCACCTAGTGCAG” was tested. Which binding signal did it give?
A: 17500 fluorescence intensity (a.u.)

Q: “TGTGTCATCTTGTCTATGGTAGTTCAGCAATCCTCTGCTTCGGAGTCACCTAGTGCAG” was tested. Which binding signal did it give?
A: 8890 fluorescence intensity (a.u.)

Q: How did the binding signal turn out when “GGAGGAGTACGACGGGGTGGGAGCGGCGGTGGGTGGGATGCGGAGTCACCTAGTGCAG” was run?
A: 11500 fluorescence intensity (a.u.)

Q: Which binding signal does the source give for “GGGCATATTTCTCTATTTTTCTATTCCTATGGTTTGAAATCGGAGTCACCTAGTGCAG” here?
A: 9080 fluorescence intensity (a.u.)

Q: How did the binding signal turn out when “TTTCGAAATGTTTGACACTGTTGACTTTTTAGCACATGTTCGGAGTCACCTAGTGCAG” was run?
A: 14200 fluorescence intensity (a.u.)

Q: Which binding signal does the source give for “GGCTGCTTCAGGGGCGTGGGAGAGGTTTGGGGTTGGTTCACGGAGTCACCTAGTGCAG” here?
A: 16000 fluorescence intensity (a.u.)

Q: For “GGTGGTTGGCGCGCGTTTTCTTGTGTGGTTTTTTGTGTCGCGGAGTCACCTAGTGCAG”, which binding signal is on record?
A: 14200 fluorescence intensity (a.u.)

Q: How did the binding signal turn out when “TGCTAGGGTTTTCGGGAGGCGGGTCTAGGGTTGAGGCAAACGGAGTCACCTAGTGCAG” was run?
A: 12300 fluorescence intensity (a.u.)

Q: With “ATGACGTCCAAAGCTTCACCTTTTTTTTTATATATAAACCCGGAGTCACCTAGTGCAG” as the sequence, how does the binding signal read?
A: 8260 fluorescence intensity (a.u.)

Q: Which binding signal does the source give for “CCTCCATTCTTCAGTTTTAATGCATCCTCTTCATCACTTCCGGAGTCACCTAGTGCAG” here?
A: 11800 fluorescence intensity (a.u.)

Q: “AGTACATGGGCTTTCCATAATTGGTTTATACGTGGTTATTCGGAGTCACCTAGTGCAG” was tested. Which binding signal did it give?
A: 8260 fluorescence intensity (a.u.)

Q: How did the binding signal turn out when “GGATGAGGAGGAGGGTGTGGAGGAGGAGGAGGAGGAGGTGCGGAGTCACCTAGTGCAG” was run?
A: 11500 fluorescence intensity (a.u.)

Q: For “CTGCTCTTTCTTCTCTCTGCATTCCATTTCATTACTGCCTCGGAGTCACCTAGTGCAG”, which binding signal is on record?
A: 11000 fluorescence intensity (a.u.)

Q: Which binding signal does the source give for “TGTGGGTGGGGTTATTTTTTCTTCGTTTTCCTATTTACGACGGAGTCACCTAGTGCAG” here?
A: 15700 fluorescence intensity (a.u.)

Q: With “CCATCAGTTGACCATGTGTTGACCGTTAACTCTCAAGTAACGGAGTCACCTAGTGCAG” as the sequence, how does the binding signal read?
A: 9190 fluorescence intensity (a.u.)

Q: Which binding signal does the source give for “TAGCTATTGCTCGCTGGCCTACCATTAATTAGTATACTGTCGGAGTCACCTAGTGCAG” here?
A: 8800 fluorescence intensity (a.u.)

Q: “GTTGGGTGGGTTTCCCGTCTCCTTCCGATTGCTGAGTAGCCGGAGTCACCTAGTGCAG” was tested. Which binding signal did it give?
A: 19100 fluorescence intensity (a.u.)

Q: Which binding signal does the source give for “ATAGGAGGGGTCATATTAGTAGGGTTTTTTTTGGACGGAGCGGAGTCACCTAGTGCAG” here?
A: 8260 fluorescence intensity (a.u.)

Q: For “TTGGTTCGGTTTTTTCTGCCCGCGTCGGTTTTTGTCTCACCGGAGTCACCTAGTGCAG”, which binding signal is on record?
A: 20100 fluorescence intensity (a.u.)

Q: With “ACGCACCAAAACACACGATCCTCTCGGATAAATCACAGCCCGGAGTCACCTAGTGCAG” as the sequence, how does the binding signal read?
A: 27500 fluorescence intensity (a.u.)

Q: For “CTCTGCTCAGTGCTGCTCACTGCCTCACTCACACTGTCACCGGAGTCACCTAGTGCAG”, which binding signal is on record?
A: 11000 fluorescence intensity (a.u.)

Q: Which binding signal does the source give for “CCCACCATTTTATATTATAAGCTGTTTGACTTTTTCTTAACGGAGTCACCTAGTGCAG” here?
A: 13100 fluorescence intensity (a.u.)

Q: With “CATATGTTGTTTTCTATTTCCCACTAATTTTCGTCATTTTCGGAGTCACCTAGTGCAG” as the sequence, how does the binding signal read?
A: 10400 fluorescence intensity (a.u.)

Q: Which binding signal does the source give for “ACCACTCACCTCATGATTTTCGTTGTATTCGTTCCAGTCCCGGAGTCACCTAGTGCAG” here?
A: 20000 fluorescence intensity (a.u.)

Q: For “TCAAAGGTTGGTTTGATTTGTTGCTATTTGTTGGTTTGATCGGAGTCACCTAGTGCAG”, which binding signal is on record?
A: 8630 fluorescence intensity (a.u.)

Q: Which binding signal does the source give for “TCCTTGTATGAATCCATTGCCTTGCTTCTGCTTGCCCATTCGGAGTCACCTAGTGCAG” here?
A: 8530 fluorescence intensity (a.u.)

Q: How did the binding signal turn out when “CCTGTGCGTGGTCGGGTTAATTTGTCAGTCTGTCACTTACCGGAGTCACCTAGTGCAG” was run?
A: 10200 fluorescence intensity (a.u.)

Q: Which binding signal does the source give for “ACACCATTGACTTTTTAATATGTGTTTGACCATTCGTCTTCGGAGTCACCTAGTGCAG” here?
A: 19200 fluorescence intensity (a.u.)
